Source: PubChem
HEK293 cAMP cs: qHTS Assay for Agonists of the Thyroid Stimulating Hormone Receptor: Activators of Intracellular cAMP Concentrations in Parental HEK 293 | parental HEK293 CNG cAMP sensor, membrane potential fluorescence | 73,000 tested, 2.5% active | Potency, µM (titrated, usually from 57.1 µM), actives largely listed as activators | AID 938, 2007; note: nearly all actives have a fitted effect of over 55% in size
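Counterscreen for endogenous-receptor signalling: CNG-channel HEK 293 cells report cAMP rise by membrane depolarization. After 60 min dye equilibration with 100 uM RO 20-1724, compounds incubated 30 min before bottom-read fluorescence at 590 nm.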
CRE-bla Fsk: Cell signaling CRE-BLA (Fsk stim). 71,000 tested, 2.5% active. CHO CRE-bla reporter (cAMP response element driving beta-lactamase), forskolin EC10, beta-lactamase ratio. Potency, µM (series often up to 38.2 µM), hits mostly activators; active = well fitted activation curve with a large enough effect in the signal ratio, with a control signal flat, not every such curve was filed as active; inconclusive = small, poorly fitted or top-dose-only effect, or effect the other way, or a change in a side signal; the % refers to the signal ratio
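Forskolin analogue NKH 477 at EC10 stimulated CRE-driven beta-lactamase in CHO cells alongside compound dilution series. Beta-lactamase was measured with CCF4, excitation 405 nm, emission ratio 460/530 nm.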
TSHR agonist: qHTS Assay for Agonists of the Thyroid Stimulating Hormone Receptor; Thyrotropin receptor (Homo sapiens), P16473; HEK293-CNG-TSHR cells (CNG channel as cAMP sensor), membrane potential dye, cAMP; Potency, µM (top dose mostly 57.1 µM), hits mostly activators; 73,000 tested, 0.48% active; AID 926, 2007; active = well fitted activation curve with a large enough effect in the main read-out, with a control signal flat, not every such curve was filed as active; inconclusive = small, poorly fitted or top-dose-only effect, or a change in a side signal; inactive = no such curve, though single readings can be large or run the other way; reference of the percent scale not stated here;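 note: the control signal comes from parental cells without the receptor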
Target sequence (P16473 whole entry, looked up): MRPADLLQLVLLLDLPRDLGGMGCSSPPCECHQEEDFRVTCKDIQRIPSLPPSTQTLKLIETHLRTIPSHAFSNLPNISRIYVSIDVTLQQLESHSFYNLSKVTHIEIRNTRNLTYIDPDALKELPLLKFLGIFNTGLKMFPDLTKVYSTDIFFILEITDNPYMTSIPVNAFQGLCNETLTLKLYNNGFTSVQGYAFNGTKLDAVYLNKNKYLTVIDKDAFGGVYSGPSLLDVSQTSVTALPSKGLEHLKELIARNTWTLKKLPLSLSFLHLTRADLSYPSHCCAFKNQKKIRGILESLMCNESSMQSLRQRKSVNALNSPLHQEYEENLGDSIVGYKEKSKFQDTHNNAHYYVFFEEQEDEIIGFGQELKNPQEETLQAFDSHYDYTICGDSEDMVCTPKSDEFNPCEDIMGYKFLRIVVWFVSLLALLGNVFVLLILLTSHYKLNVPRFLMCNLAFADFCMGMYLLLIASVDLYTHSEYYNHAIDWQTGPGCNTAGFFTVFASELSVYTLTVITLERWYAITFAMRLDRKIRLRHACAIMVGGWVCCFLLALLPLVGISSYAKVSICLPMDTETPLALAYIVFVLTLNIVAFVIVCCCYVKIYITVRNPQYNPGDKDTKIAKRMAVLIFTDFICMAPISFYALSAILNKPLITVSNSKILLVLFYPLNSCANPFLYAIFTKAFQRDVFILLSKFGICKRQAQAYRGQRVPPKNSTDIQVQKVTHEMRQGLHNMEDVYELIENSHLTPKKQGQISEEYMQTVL
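HEK 293 cells stably expressing TSHR and a cAMP-gated CNG channel; parental CNG-only cells as counterscreen. Cells preloaded 60 min with membrane potential dye plus 100 uM RO 20-1724, then compound 30 min; fluorescence read at 590 nm.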
ERK AVP block: qHTS Assay for Inhibitors of the ERK Signaling Pathway using a Homogeneous Screening Assay. HEK293-V1b, vasopressin-stimulated pERK AlphaScreen. Potency, µM (doses to about 57.5 µM), usual class: inhibitors. 72,000 tested, 0.99% active; note: nearly all actives have a fitted effect of over 55% in size
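Overnight-seeded V1b-HEK293 cells in 1% FBS got compound, then vasopressin (25 nM final, 5 min, 37C), then lysis buffer. AlphaScreen detection of phospho-ERK; activity normalized to basal and full-stimulation controls.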
CHO via 24h: Cell Viability - CRE-beta lactamase CHO cell - 24 hr assay | AID 905, 2007 | shares compounds with CRE-bla Fsk | activity, negative = viability loss, % at 46.1 µM | 120 tested, under 10 active | CRE-bla CHO viability, ATP luminescence, 24 h
CHO via 40h: Cell Viability - CRE-beta lactamase CHO cell - 40 hr assay. AID 906, 2007. Potency, µM, most hits filed as inhibitors. CRE-bla CHO viability, ATP luminescence, 40 h. 120 tested, under 10 active. shares compounds with CRE-bla Fsk
CRE-luc potent: Confirmation Concentration-Response Assay for Cell signaling CRE-BLA (Fsk stim) - HEK293 CREB Luciferase | HEK293 CRE-luc2P, NKH477 EC10 potentiation, luminescence, 4 h | 120 tested, 80% active | Potency, µM (top dose mostly 38.3 µM), most hits filed as activators | shares compounds with CRE-bla Fsk
Each line names hits and unclear results; the compound was inactive in the other large screens (follow-up assays come after a bar, where shown); ! = not confirmed by another sample. Sampled rows, rich in hits. Any-hit rate of the full collection: about 6%. Unless noted, calls come from the whole dose curve; as a rule, active = well fitted curve in the direction sought with a large enough effect; inconclusive = small, poorly fitted or top-dose-only effect, or another doubt; inactive = no such curve, though single readings can be large; an effect the other way counts as inactive or inconclusive.

CN(C)c1ccc2c(c1)N=C(c1ccco1)OP2(=S)N1CCOCC1 (stereo not drawn)	TSHR agonist 15.8µM
CC(=O)OC1=CC2=CC[C@H]3[C@H]4CCC(=O)[C@@]4(C)CC(=O)[C@]3(S)[C@]2(C)CC1	none
COc1cc(CCN)ccc1O	ERK AVP block inconclusive (no result: TSHR agonist)
CCCCn1c(O)c(C(CC)=Nc2ccc3c(c2)CCC3)c(=O)[nH]c1=O	HEK293 cAMP cs inconclusive, TSHR agonist inconclusive
Clc1ccc(N2C[C@H]3CC[C@@H](C2)N3)nn1	none
CCCC/C(C)=C/[C@@H](NP(=O)(c1ccccc1)c1ccccc1)c1ccccc1	HEK293 cAMP cs 15.8µM, CRE-bla Fsk inconclusive, TSHR agonist inconclusive
CCCC/C=C/[C@@H](NP(=O)(c1ccccc1)c1ccccc1)c1ccccc1OC	HEK293 cAMP cs 2µM, CRE-bla Fsk inconclusive, TSHR agonist inconclusive
COc1cc2cc(c1Cl)N(C)C(=O)C[C@H](OC(=O)C(C)C)[C@]1(C)O[C@@H]1[C@@H](C)[C@H]1C[C@](O)(NC(=O)O1)[C@@H](OC)/C=C\C=C(\C)C2	HEK293 cAMP cs 1µM, CRE-bla Fsk 0.0158µM, TSHR agonist inconclusive
CNC(Cc1c[nH]c2ccccc12)C(=O)O (stereo not drawn)	none (no result: HEK293 cAMP cs, CRE-bla Fsk, TSHR agonist)
CN(C)Cc1c[nH]c2ccccc12	TSHR agonist 15.8µM!
CS(=O)(=O)O[C@H]1CN2CCC1CC2	none
CCCCn1c(C)c(C(=O)O)c2cc(OC)ccc21	none
O=C(C[C@H](c1ccccc1)c1c(O)c2ccccc2oc1=O)c1ccccc1	none
CCCCCP(=O)(O)c1ccccc1	none
COc1ccc(Cc2nccc3cc(OC)c(OC)cc23)cc1OC	HEK293 cAMP cs inconclusive, CRE-bla Fsk 0.158µM, TSHR agonist inconclusive | CHO via 24h inconclusive | CHO via 40h inconclusive | CRE-luc potent 0.708µM
Nc1nc2ccc(Cl)cc2c2nc(-c3ccco3)nn12	CRE-bla Fsk 0.2µM, ERK AVP block inconclusive | CHO via 24h inactive | CHO via 40h inconclusive | CRE-luc potent inconclusive
CN1CCCC2(CCN(C(=O)c3ccncc3)CC2)C1	HEK293 cAMP cs 10µM, TSHR agonist inconclusive
CN(C=O)CP(=O)(O)CN(C)C=O	CRE-bla Fsk 15.8µM
CC1N(P(=O)(c2ccccc2)c2ccccc2)CC(O)(c2ccccc2)CC12CC2 (stereo not drawn)	HEK293 cAMP cs 15.8µM, CRE-bla Fsk inconclusive, TSHR agonist inconclusive
O=C(O)C(C(=O)O)P(=S)(S)c1ccccc1 (stereo not drawn)	none
COc1ccc2c(c1OC)C(=O)O[C@H]2[C@H]1c2cc3c(cc2CCN1C)OCO3	HEK293 cAMP cs 12.6µM!, CRE-bla Fsk inconclusive, TSHR agonist inconclusive
C=CC1CC=CCC1 (stereo not drawn)	none
COc1ccc2c(c1)c(CCN1CCOCC1)c(C)n2C(=O)c1cccc(Cl)c1Cl	HEK293 cAMP cs 10µM, TSHR agonist inconclusive (no result: CRE-bla Fsk)
CN(C)C=O	HEK293 cAMP cs inconclusive, TSHR agonist inconclusive (no result: ERK AVP block)
O=C(Oc1ccc(S(=O)(=O)F)cc1F)c1ccccc1Cl	none
c1ccc(CN2CCC3(CCNCC3)CC2)cc1	HEK293 cAMP cs inconclusive, CRE-bla Fsk inconclusive, TSHR agonist inconclusive
COc1cc([C@H]2c3cc4c(cc3[C@@H](O)[C@@H]3COC(=O)[C@H]23)OCO4)cc(OC)c1OC	HEK293 cAMP cs inconclusive, CRE-bla Fsk 0.0126µM, TSHR agonist inconclusive, ERK AVP block inconclusive
CCC(=O)Nc1c(C)nn(C(=O)CC)c1C	HEK293 cAMP cs 31.6µM, TSHR agonist inconclusive
COc1cc(C2c3cc4c(cc3C(O)[C@H]3COC(=O)C23)OCO4)cc(OC)c1OC (stereo partly drawn)	none (no result: HEK293 cAMP cs, CRE-bla Fsk, TSHR agonist)
Cc1nn(Cc2ccccc2Cl)c(Cl)c1C(=O)OCC(=O)NCc1ccco1	HEK293 cAMP cs 25.1µM, TSHR agonist inconclusive
C[C@@]12CC[C@H]3[C@@H](CCC4=CC(=O)CC[C@]43C)[C@H]1CCC2=O	HEK293 cAMP cs inconclusive, TSHR agonist inconclusive (no result: ERK AVP block)
CC(C)(C)n1c(O)c(C=Nc2ccc3c(c2)CCC3)c(=O)[nH]c1=O	HEK293 cAMP cs 25.1µM, CRE-bla Fsk inconclusive, TSHR agonist inconclusive
